Data reported in the supplement of paper PMC10681739.

Target: T1, ETS1 (UniProt P14921)
T1 sequence: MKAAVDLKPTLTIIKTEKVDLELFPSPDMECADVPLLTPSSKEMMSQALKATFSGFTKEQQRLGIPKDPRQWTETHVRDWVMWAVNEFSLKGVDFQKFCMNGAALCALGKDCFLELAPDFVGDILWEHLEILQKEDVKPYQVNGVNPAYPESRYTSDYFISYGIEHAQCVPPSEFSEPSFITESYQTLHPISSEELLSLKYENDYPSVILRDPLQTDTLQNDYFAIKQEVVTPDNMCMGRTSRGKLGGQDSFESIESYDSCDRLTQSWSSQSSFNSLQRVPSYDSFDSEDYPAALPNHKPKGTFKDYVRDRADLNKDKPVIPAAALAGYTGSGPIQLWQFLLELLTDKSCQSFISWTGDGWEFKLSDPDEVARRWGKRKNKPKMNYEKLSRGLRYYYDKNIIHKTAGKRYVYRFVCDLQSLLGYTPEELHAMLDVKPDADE
Test: ETS1 binding intensity (PBM fluorescence), ETS1 alone (arbitrary fluorescence units); higher = stronger binding
Conditions: ETS1 concentration 1 nM; RUNX1 concentration 0 nM
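For RUNX1 binding intensity (PBM fluorescence), RUNX1 alone in this document: Full-length recombinant human RUNX1 bound to double-stranded 36-bp genomic probes on a high-density microarray, scored as Alexa488 fluorescence per spot via anti-RUNX1 antibody, median of four replicate spots.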

Sequence	ETS1 binding intensity
AGCTCAATTTCCTGGCGTGTAACATGGCCACAAGGG	827
ACAGGCTGTCTGCTTCCGTCAGCGGTTATTCCCTTG	523
GCTATCCCCGCCCCTTCCTGTGGGCTGGCGCCCGAT	482
GTGGGGGTGACAGGATGCGGGTAGAGGGCTCAGCCA	1950
GGTCCGGATGTATAAAGCGCGGCCCCCTGCGGGGAG	910
ATTAAAGACTTCCGTGCAAGACCACAGCTGCCTGAC	555
TGCTTCCCTTCCGTTCCGACAGCGAAAACCGCTGCC	532
GCGCTTCCTGCCAGCTTGGAGGATAACCGCCTACCG	505
AAACCCCAAACAGGAAGTGGTAAAGCAACCTGCATC	11200
TGCAGTCTCAACTTCCTGCGGTCAAGTGATCCTTCA	654
AAAACCTTGTTGAAAGGATGTGGCTTAGCGAGAGGT	1140
TGAGGGCATAGGAAGTGATGGCCGCAAGGGGATGCC	1860
AGGGTTACAATTTCCGTAAACCACAGAAGCAGCAGA	550
ATCACAAGCAGAGGATGTGGTTAGTGTTTCGTTCCA	804
GTTGTGCTCTTTCCTGCTTCCCGCAGTTTTTTAGTT	626
AAATCACATACCCGGAAACCACATGCACAGAAGTGG	1480
GTATCACTTCCTGTTTTCCTCTGTGGCTTACTGCTG	3310
CGAGTCAGGAAATCACAGCTCTGCGGGTGGGCTCCT	458
GGAGCGGCGGAAGGGAGCTTGCGGCGGGAGGCTGAA	423
CTCCATCTGCCCGGAAAACCGCAGCCGCCCCAACCT	841

Sequence	ETS1 binding intensity
GACGGGAGCACCGGAAGCGGTCTTTCCCCGAGCGGA	12900
CGTACGCGCACTTCCGGTCTTTGTGGCTTGCAGCTC	18000
GTAAGTAGGCCAGGAAGTGGTCACTGCAGCATGTGA	3740
GTTCAGCGGACGGCTTCCTGCGGCTTGCTGGGGCCG	361
CTCACTCATCTGACTTCCTGCGGTTTACGACAACAG	1200
GGCGGCCTCAACTTCCGCGGTGGGACTCCGGAGCAG	503
AGCCCGGCTTCCGGCGCGTGCCGCTGCGGCTGCAGG	791
CCCCTCTCTCCCACTTCCTGTGGTCTCAGTCTTTGT	3360
TGGGGTTTCCTGGGGAGAAACTTAGCCCTACCACAC	527
CACTTCCTATCGCTACATAACAAATTACCACAGACT	451
CTCTGAACTTCCTCTCTTTTAACCACAACTTACTAC	549
GGGGAAGAGGGGAGGATGTCTGAGGTTTTAATTGTA	523
CTTCCCTTGCCCCGGAAAAGGGCGGTAAGAGGGAGC	1200
CAGCGGCCGTCGCGGGAAGTGCGGTCGCCGCGGCCA	500
CTGAGCAAAAGGAGGAAGCTGTGGTCTGTGTACCCA	606
TGGTGGCTATTTCCTCTCCCGCTGTGGTCCCTGGAG	563
ATCAGAGCGGAAATCTCAGTCTTGTGTGGGGACCTG	1960
GAAGTCACATCCTGTCTGTTGCGGCAGGGCACAGAG	1470
GTGAACTTCCTCCCCCACTGCCTATTTTTACCGCAG	624
TCCCCACACTTCCGGCCCCGCCCGCACAGCCGCACC	3270

Target: RUNX1 (UniProt Q01196)
Sequence (Q01196 whole entry): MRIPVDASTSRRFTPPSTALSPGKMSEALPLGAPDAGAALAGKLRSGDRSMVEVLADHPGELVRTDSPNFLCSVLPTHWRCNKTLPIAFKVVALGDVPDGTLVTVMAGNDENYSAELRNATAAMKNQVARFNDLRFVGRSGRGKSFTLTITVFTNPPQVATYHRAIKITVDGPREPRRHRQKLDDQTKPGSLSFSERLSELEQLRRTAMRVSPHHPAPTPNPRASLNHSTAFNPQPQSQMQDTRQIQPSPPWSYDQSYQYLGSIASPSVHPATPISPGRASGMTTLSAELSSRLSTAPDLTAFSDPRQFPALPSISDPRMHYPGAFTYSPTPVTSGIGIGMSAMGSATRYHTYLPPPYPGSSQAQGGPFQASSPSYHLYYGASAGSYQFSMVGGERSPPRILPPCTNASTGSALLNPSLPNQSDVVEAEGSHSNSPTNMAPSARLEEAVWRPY
Test: RUNX1 binding intensity (PBM fluorescence), RUNX1 alone (arbitrary fluorescence units); higher = stronger binding
Conditions: RUNX1 concentration 2 nM; ETS1 concentration 0 nM
Experimental: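 Cooperative gcPBM on 36-bp genomic probes with neighbouring ETS1 and RUNX1 sites. Recombinant human RUNX1 (2 nM) was incubated alone or with ETS1 (25 nM) and detected with anti-RUNX1 antibody plus Alexa488 secondary. Values are medians over 4 replicate spots; the RUNX1+ETS1 data were normalised to the RUNX1-only data. The probes sit in constant array flanks that are not printed.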

Sequence	RUNX1 binding intensity
AGCTCAATTTCCTGGCGTGTAACATGGCCACAAGGG	830
ACAGGCTGTCTGCTTCCGTCAGCGGTTATTCCCTTG	882
GTGGGGGTGACAGGATGCGGGTAGAGGGCTCAGCCA	909
GGTCCGGATGTATAAAGCGCGGCCCCCTGCGGGGAG	732
TGCTTCCCTTCCGTTCCGACAGCGAAAACCGCTGCC	998
GCGCTTCCTGCCAGCTTGGAGGATAACCGCCTACCG	754
AAACCCCAAACAGGAAGTGGTAAAGCAACCTGCATC	826
TGCAGTCTCAACTTCCTGCGGTCAAGTGATCCTTCA	3750
AGGGTTACAATTTCCGTAAACCACAGAAGCAGCAGA	1450
ATCACAAGCAGAGGATGTGGTTAGTGTTTCGTTCCA	995
GTTGTGCTCTTTCCTGCTTCCCGCAGTTTTTTAGTT	1470
AAATCACATACCCGGAAACCACATGCACAGAAGTGG	1090
GTATCACTTCCTGTTTTCCTCTGTGGCTTACTGCTG	1300
CTCCATCTGCCCGGAAAACCGCAGCCGCCCCAACCT	28600
GACGGGAGCACCGGAAGCGGTCTTTCCCCGAGCGGA	736
CGTACGCGCACTTCCGGTCTTTGTGGCTTGCAGCTC	853

Sequence	RUNX1 binding intensity
GTAAGTAGGCCAGGAAGTGGTCACTGCAGCATGTGA	722
GTTCAGCGGACGGCTTCCTGCGGCTTGCTGGGGCCG	724
CTCACTCATCTGACTTCCTGCGGTTTACGACAACAG	11100
AGCCCGGCTTCCGGCGCGTGCCGCTGCGGCTGCAGG	678
CCCCTCTCTCCCACTTCCTGTGGTCTCAGTCTTTGT	1500
CACTTCCTATCGCTACATAACAAATTACCACAGACT	2490
CTCTGAACTTCCTCTCTTTTAACCACAACTTACTAC	10500
GGGGAAGAGGGGAGGATGTCTGAGGTTTTAATTGTA	861
CAGCGGCCGTCGCGGGAAGTGCGGTCGCCGCGGCCA	871
CTGAGCAAAAGGAGGAAGCTGTGGTCTGTGTACCCA	810
TGGTGGCTATTTCCTCTCCCGCTGTGGTCCCTGGAG	728
ATCAGAGCGGAAATCTCAGTCTTGTGTGGGGACCTG	647
GAAGTCACATCCTGTCTGTTGCGGCAGGGCACAGAG	756
GTGAACTTCCTCCCCCACTGCCTATTTTTACCGCAG	1820
TCCCCACACTTCCGGCCCCGCCCGCACAGCCGCACC	1130
